Screens: PubChem BioAssay, Bradner/Qi Labs at DFCI
CBX7 inh: blocks human CBX7 binding to H3K27me3 peptide; O95931; normalised signal (fraction of DMSO) (no concentration beside the values); AID 1224903; hit rate 1.1% among 66,000; AlphaScreen His6-CBX7 / biotin-H3K27me3 peptide binding; hits give low values; in the data active = normalised signal below about 0.5
Target sequence (O95931 whole entry, looked up): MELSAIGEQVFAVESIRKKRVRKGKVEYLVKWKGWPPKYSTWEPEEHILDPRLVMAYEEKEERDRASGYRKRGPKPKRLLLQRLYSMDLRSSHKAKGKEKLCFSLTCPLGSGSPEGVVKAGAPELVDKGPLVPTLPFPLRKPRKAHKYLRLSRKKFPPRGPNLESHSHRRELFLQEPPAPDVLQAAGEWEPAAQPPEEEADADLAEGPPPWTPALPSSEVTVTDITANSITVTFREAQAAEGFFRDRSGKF
Of the large screens only hits and unclear results are named; the others gave an inactive call; ! = not active in a repeat. The entries come from a sample that favours hits as a whole.

Cc1ccc2nc(NC(=O)c3ccccc3Oc3ccccc3)sc2c1	none
COCc1cc(CN2CCC(C)CC2)c(O)c2ncccc12	CBX7 inh 0.00387
COC(=O)c1c[nH]n2c(NC3CCCCC3)c(-c3cccc(Br)c3)nc12	none
CC(C)(C)n1cnc2cc(NCc3cccc4ccccc34)ccc21	none
Cc1cccc2c1-c1sc(C(=O)N3CCOCC3)cc1CO2	none
CCCCOc1cccc(-c2nc3c(C(=O)OC)c[nH]n3c2NC2CCCC2)c1	CBX7 inh 0.2
CC(=O)Nc1ccc(Nc2nc(-c3sc(NC(=O)c4ccccc4)nc3C)cs2)cc1	none
O=C(Cc1ccccc1)Nc1cccc(-c2nnc(-c3ccccc3)o2)c1	none
Cc1ccc(C(=O)CC2(O)C(=O)N(Cc3ccc(Cl)cc3)c3ccccc32)cc1 (configuration not stated)	none
Clc1ccc2nc(-c3ccsc3)c(Nc3ccc4c(c3)OCCO4)n2c1	none
Cc1cc(Cl)ccc1NC(=O)CC1Sc2ccccc2NC1=O (configuration not stated)	none
COc1ccc(NC(=O)c2cc3c(n(-c4ccc(OC)cc4)c2=O)CC(C)(C)CC3=O)cc1	none
Cc1nn(Cc2ccc(Cl)cc2)c(C)c1NC(=O)c1cc(-c2cccc(Cl)c2)on1	none
O=C(CSc1nc2ccccc2[nH]1)Nc1ccc(Br)cn1	none
COc1ccc(-c2nc(-c3ccc(C)cc3)[nH]c2-c2ccc(OC)cc2)cc1	none
COC(=O)c1c[nH]n2c(NC3CCCCC3)c(-c3ccc(F)cc3)nc12	none
CCN(CC)S(=O)(=O)c1ccc2c(c1)N(CC(=O)Nc1cccc(C)c1C)C(=O)CS2	none
CCOC(=O)N1CCC(Nc2c(N3CCN(c4ccccc4F)CC3)c(=O)c2=O)CC1	none
COc1cc(OC)cc(OCC(O)Cn2cnc3cc(C)c(C)cc32)c1 (configuration not stated)	none
O=C(Nc1ccc(F)c(Cl)c1)c1cc2c(s1)-c1ccccc1OC2	none
Cc1nc2sccn2c1-c1csc(Nc2ccccc2)n1	none
CC(=O)Nc1nc(C)c(-c2csc(Nc3ccccc3)n2)s1	none
Brc1ccc2nc(-c3ccccn3)c(Nc3ccccc3)n2c1	none
O=c1[nH]c2ccc(NCc3ccc(F)cc3)cc2[nH]1	none
Fc1cccc(Nc2nc(-c3ccccc3F)nc3ccccc23)c1	none
CCCCC(=O)Nc1cccc(-c2csc(-c3ccccc3)n2)c1	none
CCOc1ccccc1CN(CCc1ccc2c(c1)OCO2)Cc1ccccn1	CBX7 inh 0.069
COc1ccc(CC(=O)Nc2ccc3nc4n(c(=O)c3c2)CCCCC4)cc1OC	none
O=C(CCCN1C(=O)c2cccnc2C1=O)N1CCN(c2ccccc2F)CC1	CBX7 inh 0.34
COc1ccc(-c2cc(-c3ccccc3)cc(-c3cc(Cl)ccc3O)n2)cc1	none
Cc1ccn2c(Nc3ccc4c(c3)OCCO4)c(-c3cccs3)nc2c1	none
COc1ccc(CCNc2nc(-c3sc(N)nc3C)cs2)cc1OC	CBX7 inh 0.35
CCCCN(CC)S(=O)(=O)c1ccc(C(=O)Nc2c(C(=O)OCC)oc3ccccc23)cc1	none
COC(=O)c1c[nH]n2c(NC3CCCCC3)c(-c3cccc(C)c3)nc12	none
O=C(CSc1nc(NCCc2ccccc2)c2ccccc2n1)NCc1ccccc1Cl	none
NC(=O)c1ccccc1NC(=O)CSc1ccccn1	none
CCN(CC)c1ccc(Nc2nc(-c3c(C)nc4cc(C)ccn34)cs2)cc1	CBX7 inh 0.24
c1ccc2cc(-c3csc(Nc4ccc5c(c4)OCO5)n3)ccc2c1	CBX7 inh 0.5
Cc1cccc(-n2ccnc2SCC(=O)Nc2ccc(Cl)cc2)c1	none
Cc1nc(NC(=O)c2ccccc2)sc1-c1csc(Nc2ncccn2)n1	none
CCC(=C(c1ccc(OC)cc1)c1ccc(OC)cc1)c1cn(CC(O)CN2CCCC2)c2ccccc12 (configuration not stated)	CBX7 inh 0.26
Cc1cc2ncn(CC(O)COc3ccc(C(C)C)cc3)c2cc1C (configuration not stated)	none
COc1ccc(-c2csc(Nc3ccc(N)cc3)n2)cc1	CBX7 inh 0.41
CC1CCN(C(=O)c2n[nH]c(=O)c3ccccc23)CC1	none
CCOC(=O)c1cnc2ccc(OCC)cc2c1Nc1ccc(C)cc1C	none
CC(C)n1cnc2cc(NCc3nc4ccccc4n3C)ccc21	none
CCCN(CCC)S(=O)(=O)c1ccc(C(=O)Nc2nnc(C)o2)cc1	CBX7 inh 0.083
Cc1ccc2[nH]c3c(c2c1)CCCC3Nc1ccccc1 (configuration not stated)	none
O=C(NCCCN1CCOCC1)C1CC(c2ccc(F)cc2)=NO1 (configuration not stated)	none
O=C(Cn1nc(-c2ccccc2)c2cc(Cl)ccc21)NC1CCCC1	none
O=C(NCCCn1ccnc1)C(=O)NCCc1ccccc1	none
CCC1Oc2ccc(Cl)cc2N(CC(=O)NCCCN2CCOCC2)C1=O (configuration not stated)	none
O=c1[nH]c2ccc(S(=O)(=O)N3CCC(Cc4ccccc4)CC3)cc2[nH]c1=O	none
CCCN1CCCc2cc(CN(CCCN3CCOCC3)C(=O)Nc3ccc(CC)cc3)ccc21	none
O=C(c1ccccc1)c1ccc(-c2[nH]c(-c3cccc(Cl)c3)nc2-c2ccccc2)cc1	none
Cc1ccc(-c2nnc(SCC(=O)Nc3nccs3)o2)cc1	none
Cc1ccc(C)c(-c2csc(Nc3ncccn3)n2)c1	none
Cc1ccc(Nc2nc(-c3c(C)nc4cc(C)ccn34)cs2)c(C)c1	CBX7 inh 0.42!
COc1ccc(OCCCCCCc2c(C)n[nH]c2C)cc1	CBX7 inh 0.43
